Results on 40 compounds are retold here after PubChem BioAssay (Tox21).

Inconclusive results are not listed. Values without a mark were called inactive. The source made the active and inactive calls. Calls follow the shape of the dose curve; as a rule, active = well fitted cell-killing curve with a large enough effect in the repeat runs; inconclusive = weak or mixed curves; inactive = no such curve, though single readings can be large or run the other way.
% is scaled to controls: 0 for no effect and ±100 for the full control effect; potency is read from the fitted curve at half-maximal effect.

A short description of the test: qHTS assay for identifying genotoxic compounds that show differential cytotoxicity against isogenic chicken DT40 cell lines with known DNA damage response pathways - Rad54/Ku70 mutant cell line (AID 743015). Also: nearly all actives have a fitted effect of over 60% in size. The settings on record: DT40 Rad54/Ku70 mutant viability, CellTiter-Glo, 40 h; series mostly up to 66.8 µM; activity change, negative = cytotoxicity: at the top concentration. An excerpt: National Center for Advancing Translational Sciences [NCATS]
NIH Chemical Genomics Center [NCGC]
U.S. Environmental Protection Agency [EPA]
National Institutes of Environmental Health Sciences [NIEHS]
National Toxicology Program [NTP]
U.S. Food and Drug Administration [FDA]
DNA repair pathways play a critical role in cellular homeostasis by repairing DNA damage induced by endogenous processes and xenobiotics. Isogenic chicken DT40 cell lines deficient in different DNA repair pathways can be used to identify genotoxic compounds and aid in characterizing the nature of the DNA damage induced. Two DNA repair-deficient cell lines with disrupted genes, Rad54/Ku70 or Rev3, were used to screen the Tox21 10K compound library. Possible genotoxicity was based on the presence of a significant increase in cytotoxicity in one or more of the DNA repair-deficient cell lines compared to that observed in the parental DNA repair-proficient cell line. CellTiter Glo viability assay (Promega, Madison, WI) was used to measure cell viability in these cells after compound treatment. This assay includes the data from the Rad54/Ku70 mutant cell line.
Tox21 Assay Protocol Summary:
300 DT40 mutant cells in 5 uL/well were dispensed into white, solid-bottom 1536-well plates using a Multidrop Combi (ThermoFisher Scientific, Waltham, MA) dispenser. After the assay plates were incubated at 37 C/5% CO2 for approximately 0.5 hour, 23 nL of compounds dissolved in DMSO, positive controls or DMSO only was transferred into the assay plate by a pintool work station (Kalypsys, San Diego, CA). The assay plates were incubated at 37 C/5% CO2 for 40 hours. After 5 uL per well of CellTiter-Glo reagent was added into each well of the assay plates, the plates were incubated for 30 min at room temperature and the luminescence intensity of the plates was measured using a ViewLux (PerkinElmer, Shelton, CT) plate reader.
Regarding `CCCCCCCCCCCCc1ccc(O)cc1`, the Potency is 12.2 µM (active).

Consider `CC(C)c1ccc2c(c1)CC[C@H]1[C@](C)(CN)CCC[C@]21C`, for which the Potency is 5.45 µM (active).

As for `CN1CCC(Nc2ncc3ncnc(Nc4ccc(F)c(Cl)c4)c3n2)CC1`, the Potency was 21.1 µM (active).

`CCCCCCOC(=O)c1ccc(O)cc1`: the Potency is 48.6 µM (active).

For `C=C(C)C(=O)OCC[N+](C)(C)C`, the Potency is 38.4 µM (active).

As for `CCc1cc(Cc2cc(CC)c(N)c(CC)c2)cc(CC)c1N`, the Potency is 54.5 µM (active).

In the case of `CCOC(=O)/C=C(C)/C=C/C=C(C)/C=C/c1c(C)cc(OC)c(C)c1C`, the Potency is 6.68 µM (active).

Take `NNc1nc(-c2ccc(N)cc2)cs1`: the Potency was 10.9 µM (active).

For the compound `CCCCN(CCCC)C(=O)N(CCCC)CCCC`, the “activity change, negative = cytotoxicity” value was -9.84%.

Turning to `CCCCCCCCCCCCCCCCCC[N+](C)(C)Cc1ccccc1`, the Potency is 0.871 µM (active).

Turning to `OCc1c[nH]c2ccccc12`, the Potency is 64.8 µM (active).

`CCN(CC)CCNC(=O)c1c(C)[nH]c(/C=C2\C(=O)Nc3ccc(F)cc32)c1C`: the Potency was 7.5 µM (active).

Consider `[Cl][Bi]([Cl])([c]1ccccc1)([c]1ccccc1)[c]1ccccc1`, for which the Potency is 2.42 µM (active).

`Cc1cc(CCN2CCN(c3nsc4ccccc34)CC2)cc2c1NC(=O)CC2(C)C`: the Potency was 4.86 µM (active).

Turning to `CN(C)c1ccc(SC#N)cc1`, the Potency is 38.6 µM (active).

Regarding `O=c1[nH]cnc2nc[nH]c12`, the “activity change, negative = cytotoxicity” value is 14.6%.

For `CC1(C)CCC(C)(C)c2cc(C(=O)Nc3ccc(C(=O)O)cc3)ccc21`, the Potency is 21.7 µM (active).

For the compound `Clc1ccc2cc3ccccc3cc2c1`, the “activity change, negative = cytotoxicity” value is -3.11%.

`NNC(=O)c1cccc(C(=O)NN)c1`: the “activity change, negative = cytotoxicity” value is 5.32%.

As for `CCCCCCCCNC(C)C(O)c1ccc(SC(C)C)cc1` (stereo not given), the Potency is 1.68 µM (active).

`CC[C@@]1(O)C(=O)OCc2c1cc1n(c2=O)Cc2cc3c(CN(C)C)c(O)ccc3nc2-1`: the Potency was 0.841 µM (active).

As for `CCCCCCCC/C=C\CCCCCCCCOCCO`, the Potency is 8.91 µM (active).

As to `CCCCCCCCCCCCCC[P+](CCCC)(CCCC)CCCC` (tested in a mixture with another compound), the Potency is 0.218 µM (active).

In the case of `CNc1ccc(O)cc1`, the Potency is 10.8 µM (active).

For the compound `C1CCCC1`, the “activity change, negative = cytotoxicity” value is -0.0885%.

Consider `Nc1ccc(N)c2ccccc12`, for which the Potency was 6.85 µM (active).

Consider `CSc1cnc(C)cn1`, for which the “activity change, negative = cytotoxicity” value is -0.653% [at 95.1 µM].

Turning to `CCCCCCCCn1sc(Cl)c(Cl)c1=O`, the Potency is 0.686 µM (active).

With `Oc1cccc(-c2c3nc(c(-c4cccc(O)c4)c4ccc([nH]4)c(-c4cccc(O)c4)c4nc(c(-c5cccc(O)c5)c5ccc2[nH]5)CC4)C=C3)c1`, the Potency is 26.6 µM (active).

In the case of `CC(C)(C)C(=O)OCOC(=O)[C@@H]1N2C(=O)[C@@H](NC(=O)[C@H](N)c3ccccc3)[C@H]2SC1(C)C`, the “activity change, negative = cytotoxicity” value is 8.53% [at 30.7 µM].

For `O=C(O)c1cc(O)c2c(c1)C(=O)c1cccc(O)c1C2=O`, the “activity change, negative = cytotoxicity” value was 2.62% [at 95.1 µM].

Regarding `CCCN(CCC)C(=O)C(CCC(=O)OCCCN1CCN(CCOC(=O)Cc2c(C)n(C(=O)c3ccc(Cl)cc3)c3ccc(OC)cc23)CC1)NC(=O)c1ccccc1` (stereo not given), the Potency was 23.7 µM (active).

For `CCCC/C=C/CCCCO`, the “activity change, negative = cytotoxicity” value is -25.5%.

As for `Cc1cccc2c1cc1ccc3cccc4ccc2c1c34`, the “activity change, negative = cytotoxicity” value was -2.66% [at 95.1 µM].

Turning to `C[C@@H](NCCCc1cccc(C(F)(F)F)c1)c1cccc2ccccc12`, the Potency is 5.96 µM (active).

With `Cn1cc(C(=O)[C@@H]2CCc3nc[nH]c3C2)c2ccccc21`, the “activity change, negative = cytotoxicity” value was -1.91%.

As for `CCOC(=O)c1nc(C(Cl)(Cl)Cl)n(-c2ccc(Cl)cc2Cl)n1`, the Potency was 30.6 µM (active).

On to `COc1ccc(-c2ccc3cc(C(=O)O)ccc3c2)cc1C12CC3CC(CC(C3)C1)C2`, for which the “activity change, negative = cytotoxicity” value is 2.29%.

Consider `CSc1ccc(C(=O)c2[nH]c(=O)[nH]c2C)cc1`, for which the “activity change, negative = cytotoxicity” value was 0.507%.

With `CCCCCCCCS(=O)C(C)Cc1ccc2c(c1)OCO2` (stereo not given), the Potency is 69.9 µM (active).
